Reference: PubChem BioAssay (NCATS)
Results filed as inconclusive are left out. Where a call stands in place of a potency, no number is given. Calls of active or inactive are those of the source. Calls follow the shape of the dose curve; as a rule, active = well fitted inhibition curve with a large enough effect; inconclusive = small, poorly fitted or top-dose-only effect; inactive = no such curve, though single readings can be large or run the other way.

The compounds below were run on Zika virus NS2B-NS3 protease (unlinked complex) (assay: Primary screen GU Rhodamine qHTS for Zika virus inhibitors: Unlinked NS2B-NS3 protease assay (AID 1347159; also: nearly all actives have a fitted effect of over 60% in size)). Conditions: Recombinant ZIKV NS2B-NS3 protease, Rhodamine110 substrate fluorescence; series mostly up to 107 µM.
Description: Avindra Nath, Ph.D., National Institute of Neurological Disorders and Stroke (NINDS), Bethesda, MD
Radhakrishnan Padmanabhan, Ph.D., Georgetown University (GU), Washington D.C.
Zika Virus causes congenital defects, including microcephaly and is associated with Guillain-Barre syndrome, eningoencephalitis and myelitis in infected adult. […] Using a target-based approach, we hope to establish a screening paradigm to uncover novel, cell-active NS2B-NS3 protease (Zika Virus) specific inhibitors from NCATS' collection of small molecules using qHTS.
Four assay panel was created to identify potential Zika Virus inhibitors. Namely, (1) GU unlinked NS2B-NS3 AMC tagged protease qHTS, (2) GU unlinked NS2B-NS3 Rhodamine tagged protease qHTS, (3) NINDS linked NS2B-NS3 AMC tagged protease qHTS, (4) NINDS linked NS2B-NS3 Rhodamine tagged protease qHTS. Active compounds were re-acquired and re-screened to confirm inhibition. Inhibitors were further screened against various confirmatory and counterscreens in dose response format.
Early Translation Branch (ETB)
National Center for Advancing Translational Sciences (NCATS), Rockville, MD
National Institute of Health (NIH), Bethesda, Maryland
Padmanabhan lab provided the NS2B hydrophilic domain and NS3 protease domain in a noncovalent complex used for the unlinked assay. Control compound aprotinin is obtained from Thermo Scientific (#78432; Waltham, Massachusetts). Rhodamine110 substrate ([N-Cbz]-Nle-Lys-Arg-Arg-Rhod110-Arg-Arg-Lys-Nle-[N-Cbz]) was purchased from either Genscript or Bachem.
1536-well Protease (Rhodamine110 Substrate) Assay:
Briefly, 3 microL of enzyme (25 nM final concentration), in assay buffer (10 mM Tris-HCl pH 8.0 with 0.01% Tween 20) were dispensed into a 1,536-well solid-bottom black plate (Greiner Bio One, Monroe, NC). Twenty-three nL of compounds (final concentration range 7.28 nM to 114 microM) or control Aprotinin (final concentration range 3.47 nM to 114 microM) were transferred via Wako Pin-tool (Wako Automation, Richmond, VA). Samples were incubated (room temperature, protected from light) for 15 minutes followed by a 1 microL Rhodamine110 substrate addition (1.5 microM final concentration). Plates were then immediately read on a ViewLux High-throughput CCD imager (PerkinElmer, Waltham, MA) equipped with FITC fluorescence optics (480(20) nm excitation, 540(25) nm emission), then incubated (room temperature, protected from light) for 15 minutes (~15% conversion). The change in fluorescence intensity over the 15-minute reaction period was normalized against no-inhibitor and no-enzyme controls and the resulting percent inhibition data were fitted to a 4-parameter Hill equation. Aprotinin was used as intraplate control.
Potency is read from the fitted curve at half-maximal effect.

Compound | Potency | activity change, negative = inhibition
Cc1c[nH]c2ncnc(N3CCC(CN)(C(=O)Nc4cccc(OC(=O)N(C)C)c4)CC3)c12 | inactive | 
CC(C)(C)c1ccc(-c2nc3c(N4CCN(Cc5ccc6nccnc6c5)CC4)cccc3[nH]2)cc1 | inactive | 
CCC[C@@]1(CCc2ccccc2)CC(O)=C([C@H](CC)c2cccc(NS(=O)(=O)c3ccc(C(F)(F)F)cn3)c2)C(=O)O1 | 8.91 µM (active) | 
C=C[C@@]1(C)C=C2C(=O)C(O)=C3[C@](C)(C(=O)O)CC[C@@H]4C[C@]34[C@]2(O)C(=O)C1 | inactive | 
COc1cccc(OCCCN)c1-c1cc(Nc2cnc(C#N)cn2)n[nH]1 | inactive | 
Nc1c(S(=O)(=O)c2ccccc2)c2nc3ccccc3nc2n1-c1ccc(F)cc1 | inactive | 
COc1ccc(CNc2nc(N(CCO)CCO)nc3c2ncn3C(C)C)cc1 | inactive | 
CCN(Cc1cc(Nc2nc(C)cn3c(-c4cn[nH]c4)cnc23)sn1)C(C)(C)CO | inactive | 
CC(=O)C1=C(O)C=C2Oc3c(C(C)=O)c(O)c(C)c(O)c3[C@]2(C)C1=O | 31.6 µM (active) | 
C=C1C(=O)OC2/C=C(\COC(C)=O)CC/C=C(\C=O)CC(OC(=O)CC(C)C)C12 (stereo not given) | inactive | 
CC(C)c1ccc(NC(=O)Cn2cnc3c2c(=O)n(C)c(=O)n3C)cc1 | inactive | 
CCc1cnc(N2CCC(c3nc(COc4ccc(-n5cnnn5)cc4)cs3)CC2)nc1 | inactive | 
CC(C)(C)c1ccc(C(=O)Nc2cn3cc(-n4ccnc4)ccc3n2)cc1 | inactive | 
CNC(=O)c1ccc2c(c1)CCO[C@H]2CCN1CCN(c2ccc(OC)cc2)CC1 | inactive | 
CC(C)=C1C[C@@]2(C)C(=CC1=O)CC[C@@H](OC(=O)/C(C)=C/CO)[C@@H]2C | inactive | 
COC1CC/C=C(\C)C(=O)Nc2cc(O)cc(c2)CC(C)CC(OC)C(O)C(C)/C=C(\C)C1OC(N)=O (stereo not given) | inactive | 
CC(C)(C)Sc1c(CC(C)(C)C(=O)O)n(Cc2ccc(Cl)cc2)c2ccc(OCc3ccc4ccccc4n3)cc12 | 2.82 µM (active) | 
O=c1cc(N2CCN(c3cccc(C(F)(F)F)c3)CC2)[nH]c(=O)n1C1CCCCC1 | inactive | 
Cc1cnc(-c2ccccc2C(C)C)nc1NCc1ccc(-n2ccnn2)cc1 | inactive | 
C=CC(=O)Nc1cccc(Nc2nc(Nc3ccc(OCCOC)cc3)ncc2F)c1 | inactive | 

Compound | Potency | activity change, negative = inhibition
Cc1cc(C)cc(-c2cnc3cc(Cl)c(-c4cccc(O)c4)cc3c2OCCCN)c1 | inactive | 
Cc1nc(NC(=O)N2CCC[C@H]2C(N)=O)sc1-c1ccnc(C(C)(C)C(F)(F)F)c1 | inactive | 
CC1=C2C[C@@]3(C)C(CCC[C@@H]3C)C(O)C2OC1=O (stereo not given in full) | inactive | 
CCC(C)/C=C(C)/C=C/C1=CC2=C(Cl)C(=O)C(C)(OC(C)=O)C(=O)C2(O)C(OC)O1 (stereo not given) | 28.2 µM (active) | 
CC1OC(OC2C(O)COC(O[C@@H]3[C@@H](O)[C@@H](O)[C@H](OC4C(OC(=O)[C@]56CCC(C)(C)CC5C5=CCC7[C@@]8(C)C[C@H](O)[C@H](OC9OC(CO)C(O)C(O)C9O)[C@@](C)(CO)C8[C@H](O)C[C@@]7(C)[C@]5(C)CC6)OCC(O)C4O)O[C@H]3C)C2O)C(O)C(O)C1O (stereo not given in full) |  | 8.24% [at 19.1 µM] (inactive)
CC(CCC1(O)OC2CC3C4CC=C5CC(O[C@@H]6O[C@H](CO)[C@@H](O[C@@H]7O[C@@H](C)[C@H](O)[C@@H](O)[C@H]7O)[C@H](O)[C@H]6O[C@@H]6O[C@@H](C)[C@H](O)[C@@H](O)[C@H]6O)CCC5(C)C4CCC3(C)C2C1C)CO[C@@H]1O[C@H](CO)[C@@H](O)[C@H](O)[C@H]1O (stereo not given in full) | inactive | 
COc1ccc2c(c1O[C@H]1CCNC1)CCC2 | inactive | 
COc1ccc(NC(=O)C2C[C@H](C)CC[C@H]2C(C)C)cc1 (stereo not given in full) | inactive | 
C=C1/C(=C/C=C2\CCC[C@]3(C)[C@@H]([C@H](C)/C=C/[C@H](O)C4CC4)CC[C@@H]23)C[C@@H](O)C[C@@H]1O | 50.1 µM (active) | 
COc1cc(OC)c2c(=O)[nH]c(-c3cc(C)c(OCCO)c(C)c3)nc2c1 | inactive | 
Cc1[nH]c2ccccc2c1CCNC(=O)c1cccs1 | inactive | 
CC(=O)N[C@H]1[C@H](O[C@H]2CC[C@@]3(C)C(CC[C@]4(C)C3CC=C3C5CC(C)(C)CC[C@]5(C(=O)O)C(O)C[C@]34C)C2(C)C)O[C@H](CO[C@@H]2O[C@H](C)[C@H](O)[C@H](O)[C@H]2O[C@@H]2OC[C@@H](O)[C@H](O)[C@H]2O)[C@@H](O)[C@@H]1O (stereo not given in full) | inactive | 
Cc1c(Cl)cccc1S(=O)(=O)Nc1nc(NCCc2ccccc2)nc2c1CN(Cc1ccccc1)CC2 | 7.94 µM (active) | 
CN1CCN(C2=Nc3ccccc3Nc3ccc(Cl)cc32)CC1 | inactive | 
C=CC(C)(O)CC/C=C(/C)COC(=O)C(C)C1CCC(C)(C=C)O1 (stereo not given) | inactive | 
O[C@@](Cc1ncc(CC2(C(F)(F)F)CC2)[nH]1)(c1ccc(-n2cccn2)cc1)C(F)(F)F | inactive | 
COc1ccc(N(C(=O)Nc2c(C)cccc2C)c2cc(Nc3ccc(N4CCN(C)CC4)cc3)ncn2)c(OC)c1 | inactive | 
CC(=O)NCc1cccc(OC[C@@H](O)CNCCc2ccc(NS(=O)(=O)c3ccccc3)cc2)c1 | inactive | 
O=C(Nc1ccc(CN2CCOCC2)cc1)c1ccc(-c2cccc(Cl)c2)o1 | inactive | 
COc1cc(-c2cn(C3CCc4c(F)cccc4N(CC(F)(F)F)C3=O)nn2)ccc1-n1cnc(C)c1 (stereo not given) | inactive | 
